Laboratory results as given in PubChem BioAssay AID588689 (Southern Research Specialized Biocontainment Screening …, 2011).
Where “and” joins values, the source holds several entries; their conditions need not be identical. Equal entries are not always repeated. Hit rate of the full screen: of about 340,000 compounds, about 1,000 (0.29%) were called active. A selection follows. Potency and affinity values are given separately. A number with no mark means an inactive call. No stated cut-off is given here; in the data, inconclusive means inhibition above about 29% without an active follow-up result; inactive means below that.

Biological target: Genome polyprotein (Dengue virus type 2 (strain 16681-PDK53)) (UniProt P29991)
Assay: Dengue-2 NS5 methyltransferase inhibitors, primary screen, biochemical, confirmation dose response (AID 588689)
Conditions: Dengue-2 NS5 methyltransferase capping enzyme assay, at 25 µM, hits give high values

Sequence of Genome polyprotein (Dengue virus type 2 (strain 16681-PDK53)) (P29991 whole entry, looked up): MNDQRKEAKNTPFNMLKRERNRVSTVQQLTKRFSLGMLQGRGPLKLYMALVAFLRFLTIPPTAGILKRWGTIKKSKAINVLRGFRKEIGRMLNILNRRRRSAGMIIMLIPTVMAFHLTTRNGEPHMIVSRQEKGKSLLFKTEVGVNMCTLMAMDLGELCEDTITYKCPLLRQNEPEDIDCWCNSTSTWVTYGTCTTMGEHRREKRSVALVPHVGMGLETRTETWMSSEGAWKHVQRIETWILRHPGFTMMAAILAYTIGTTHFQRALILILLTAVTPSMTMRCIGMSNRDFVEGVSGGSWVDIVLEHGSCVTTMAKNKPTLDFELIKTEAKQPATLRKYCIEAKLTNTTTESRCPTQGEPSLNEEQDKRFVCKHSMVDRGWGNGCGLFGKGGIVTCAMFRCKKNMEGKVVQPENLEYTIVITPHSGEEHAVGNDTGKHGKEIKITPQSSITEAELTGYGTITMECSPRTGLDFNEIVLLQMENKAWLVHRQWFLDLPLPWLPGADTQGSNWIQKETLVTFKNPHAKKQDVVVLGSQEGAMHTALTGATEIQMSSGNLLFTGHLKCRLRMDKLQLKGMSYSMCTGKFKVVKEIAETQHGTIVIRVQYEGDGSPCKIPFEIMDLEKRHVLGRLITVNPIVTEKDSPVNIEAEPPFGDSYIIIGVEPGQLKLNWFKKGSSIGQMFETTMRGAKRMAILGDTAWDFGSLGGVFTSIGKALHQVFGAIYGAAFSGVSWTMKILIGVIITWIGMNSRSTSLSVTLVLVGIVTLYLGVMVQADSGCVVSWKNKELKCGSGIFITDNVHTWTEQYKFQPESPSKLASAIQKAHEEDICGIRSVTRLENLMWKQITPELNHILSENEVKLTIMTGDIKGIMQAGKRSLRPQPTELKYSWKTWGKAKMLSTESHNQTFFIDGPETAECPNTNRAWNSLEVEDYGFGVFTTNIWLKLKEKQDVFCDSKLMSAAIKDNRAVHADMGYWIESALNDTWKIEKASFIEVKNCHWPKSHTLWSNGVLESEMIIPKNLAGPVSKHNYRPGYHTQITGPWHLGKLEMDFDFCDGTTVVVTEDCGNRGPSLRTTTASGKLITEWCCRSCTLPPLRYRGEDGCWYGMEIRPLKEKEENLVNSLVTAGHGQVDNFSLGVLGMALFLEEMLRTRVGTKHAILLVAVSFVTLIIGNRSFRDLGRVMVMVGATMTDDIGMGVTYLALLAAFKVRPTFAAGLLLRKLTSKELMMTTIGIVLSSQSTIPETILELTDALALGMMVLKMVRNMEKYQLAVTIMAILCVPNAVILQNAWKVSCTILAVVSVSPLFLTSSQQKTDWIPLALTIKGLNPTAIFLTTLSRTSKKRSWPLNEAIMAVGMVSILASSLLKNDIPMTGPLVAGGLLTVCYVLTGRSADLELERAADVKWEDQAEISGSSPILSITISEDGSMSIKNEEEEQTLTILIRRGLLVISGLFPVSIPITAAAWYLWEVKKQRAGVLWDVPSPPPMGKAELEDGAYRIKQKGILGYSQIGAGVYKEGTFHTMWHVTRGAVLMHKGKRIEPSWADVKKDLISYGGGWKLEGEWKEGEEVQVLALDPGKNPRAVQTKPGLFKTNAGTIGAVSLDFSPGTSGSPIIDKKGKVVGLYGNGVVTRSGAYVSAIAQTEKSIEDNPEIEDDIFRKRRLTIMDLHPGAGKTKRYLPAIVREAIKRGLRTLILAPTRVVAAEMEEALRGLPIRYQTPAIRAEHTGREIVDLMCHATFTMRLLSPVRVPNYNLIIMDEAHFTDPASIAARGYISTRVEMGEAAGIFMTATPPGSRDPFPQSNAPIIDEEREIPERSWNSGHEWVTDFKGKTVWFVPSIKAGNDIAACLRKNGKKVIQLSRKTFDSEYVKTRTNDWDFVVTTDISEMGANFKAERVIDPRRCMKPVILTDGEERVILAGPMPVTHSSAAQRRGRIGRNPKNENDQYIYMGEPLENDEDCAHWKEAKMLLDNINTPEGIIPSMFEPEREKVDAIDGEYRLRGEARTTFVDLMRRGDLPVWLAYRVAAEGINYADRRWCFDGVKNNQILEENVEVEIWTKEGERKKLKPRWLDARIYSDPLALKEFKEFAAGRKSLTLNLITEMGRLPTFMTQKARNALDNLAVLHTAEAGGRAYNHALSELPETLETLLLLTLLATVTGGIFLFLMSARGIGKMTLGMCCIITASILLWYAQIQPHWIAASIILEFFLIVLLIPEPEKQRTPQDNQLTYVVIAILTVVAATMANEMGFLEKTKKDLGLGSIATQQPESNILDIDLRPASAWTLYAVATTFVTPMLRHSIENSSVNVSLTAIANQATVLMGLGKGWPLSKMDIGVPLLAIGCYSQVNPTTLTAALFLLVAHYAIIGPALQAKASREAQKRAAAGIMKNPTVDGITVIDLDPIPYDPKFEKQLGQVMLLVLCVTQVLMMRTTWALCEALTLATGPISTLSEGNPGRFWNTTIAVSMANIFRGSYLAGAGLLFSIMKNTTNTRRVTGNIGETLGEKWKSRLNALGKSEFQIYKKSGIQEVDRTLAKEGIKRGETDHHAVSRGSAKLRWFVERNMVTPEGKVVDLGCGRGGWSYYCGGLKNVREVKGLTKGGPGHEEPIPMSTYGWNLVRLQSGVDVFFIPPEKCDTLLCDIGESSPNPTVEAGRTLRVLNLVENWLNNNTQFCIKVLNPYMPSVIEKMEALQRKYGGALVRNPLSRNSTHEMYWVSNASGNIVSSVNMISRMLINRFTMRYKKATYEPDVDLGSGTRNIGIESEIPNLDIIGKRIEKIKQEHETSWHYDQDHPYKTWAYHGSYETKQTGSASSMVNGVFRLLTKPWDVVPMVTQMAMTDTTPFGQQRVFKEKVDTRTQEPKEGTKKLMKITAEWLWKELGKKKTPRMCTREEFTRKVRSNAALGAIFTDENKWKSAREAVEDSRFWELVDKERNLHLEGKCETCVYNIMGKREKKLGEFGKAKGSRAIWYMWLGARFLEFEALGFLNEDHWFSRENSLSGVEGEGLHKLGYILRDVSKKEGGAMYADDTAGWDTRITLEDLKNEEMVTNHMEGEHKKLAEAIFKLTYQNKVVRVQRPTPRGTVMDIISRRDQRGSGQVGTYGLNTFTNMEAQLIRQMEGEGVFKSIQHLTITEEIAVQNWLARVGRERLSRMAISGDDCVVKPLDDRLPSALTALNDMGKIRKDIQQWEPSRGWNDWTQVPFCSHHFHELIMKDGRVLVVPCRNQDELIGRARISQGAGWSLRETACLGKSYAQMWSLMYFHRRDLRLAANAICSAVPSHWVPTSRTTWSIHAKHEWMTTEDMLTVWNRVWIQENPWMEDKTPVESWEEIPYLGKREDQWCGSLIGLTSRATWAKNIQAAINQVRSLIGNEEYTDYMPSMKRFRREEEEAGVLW

SMILES	inhibition
COC(=O)c1c(-c2ccc(C(C)(C)C)cc2)csc1NC(=O)C1C2CCC(O2)C1C(=O)O (configuration not stated)	10.8%
O=C(Nc1nc2n(n1)C(c1ccc(F)cc1)CC(c1ccccc1)N2)c1ccco1 (configuration not stated)	-3.83%
Cc1ccc2c(ccc[n+]2CC(=O)c2ccccc2)c1	-3.89%
O=C(C1CCN(S(=O)(=O)c2ccccc2)CC1)N1CCN(c2ccccc2F)CC1	-3.69%
COc1cc(OC)c(N2CC(C(=O)NCCC3=CCCCC3)CC2=O)cc1Cl (configuration not stated)	-2.95%
O=C(O)c1cc2ccccc2c(N=Nc2cccnc2)c1O	0.81%
O=C(O)c1cc(N=Nc2c(O)ccc3ccccc23)cc(C(=O)O)c1	20.4%
CN(Cc1ccccc1)S(=O)(=O)c1ccc(Cl)c(C(=O)N2CCC(C(N)=O)CC2)c1	4.28%
Cc1cccc(Cc2nnc(CCC(=O)N(C)CCc3ccccc3)o2)c1	10.8%
CN(C)C(=O)Cn1cc(S(=O)(=O)Cc2ccccc2)c2ccccc21	-2.66%
CCCCNC(=O)c1sc(=S)n2c1[nH]c(=O)c1ccccc12	10.2%
O=C(NCc1ccco1)c1sc(=S)n2c1[nH]c(=O)c1ccccc12	0%
Nc1cc(S(=O)(=O)O)cc2ccc(S(=O)(=O)O)cc12	7.17%
O=S(=O)(O)c1cc(O)c2ccc(Nc3ccccc3)cc2c1	8.94%
CC(=O)Nc1ccc2c(O)cc(S(=O)(=O)O)cc2c1	-7.72%
O=S(=O)(O)c1cccc(N=Nc2c(O)ccc3ccccc23)c1	1.57%
CN(C)c1ccc2cc(S(=O)(=O)O)cc(O)c2c1	81.6%
Nc1ccc(Nc2ccccc2)c(S(=O)(=O)O)c1	54.5%
Nc1ccc(C(=O)Nc2ccc3c(O)cc(S(=O)(=O)O)cc3c2)cc1	4.28%
Cc1ccc(S(=O)(=O)c2cc(Nc3ccccc3)ccc2O)cc1	8.82%
CN(C)/C=C1\NC(=S)N(c2ccc(Cl)cc2)C1=O	-20.4%
Cc1ccc(S(=O)(=O)N2CCN(Cc3csc(C)n3)CC2)cc1	2.27%
CC(C)CN(C(=O)COC(=O)CSc1ccc(Br)cc1)C1CCS(=O)(=O)C1 (configuration not stated)	-3.62%
COc1cc(C=O)ccc1OCCOCCOc1ccc(Cl)cc1Cl	-6.82%

SMILES	inhibition
Nc1cccc2cc(S(=O)(=O)O)ccc12	13.9%
Nc1cccc2c(O)cccc12	6.13%
O=C1c2ccccc2-c2n[nH]c(=O)c3ccc(N4CCCCC4)c1c23	-9.35%
O=C1c2ccccc2-c2nccnc21	1.62%
C=CCNC(=S)N/N=C/c1ccccc1OCCOc1ccccc1	2.29%
CCN(CC)C(=O)CCSc1nnc(-c2ccncc2)o1	-3.83%
Cc1ccc(OCC(=O)N[C@@H](C)c2nnc3ccccn23)cc1C	-6.18%
O=C(COC(=O)c1cccc(F)c1)Nc1cccc(S(=O)(=O)N2CCOCC2)c1	-5.49%
COc1ccc(NC(=O)C2CCC(CNc3c(N4CCC(C)CC4)c(=O)c3=O)CC2)cc1OC (configuration not stated)	-6.26% and 8.76%
O=C(NNc1ccccc1)c1ccccc1	-0.81%
COc1ccc(C(=O)NNc2ccccc2)cc1	4.46%
Cn1c(=O)[nH]c(=O)c2c1nc(N1CCOCC1)n2CCN1CCOCC1	1.62%
Cc1ccccc1C(=O)Nc1scc(-c2ccc(Br)cc2)c1C(=O)O	22.5%
COc1cc(C(=O)Nc2scc(-c3ccc(C)cc3)c2C(=O)O)cc(OC)c1OC	3.47%
COc1cc(C(=O)Nc2scc(-c3ccccc3)c2C(=O)O)cc(OC)c1OC	14.7%
O=C(Nc1scc(-c2cccs2)c1C(=O)O)c1cccs1	22.9%
COc1ccc(-c2csc(NC(=O)c3cccs3)c2C(=O)O)cc1OC	-3.65%
COc1ccc(-c2csc(NC(=O)c3ccccc3F)c2C(=O)O)cc1	11.1%
Cc1ccc(Cn2ccc(NC(=O)c3cc(-c4ccc(Cl)cc4)on3)n2)cc1	-1.39%
Oc1ccccc1C1OCC2(CO1)COC(c1ccccc1O)OC2 (configuration not stated)	1.95%
COc1cccc(-c2c(-c3cc(OC)cc(OC)c3)n(C)c3ccc(-c4ccc(OC)nc4)cc23)c1	2.45%
COC(=O)[C@@H](NC(=O)/C=C/c1ccc(OC)cc1)C(C)C	-9.35%
COc1ccc(NC(=O)N(C)C[C@@H]2OCc3cn(nn3)CCCC(=O)N([C@H](C)CO)C[C@H]2C)cc1	-1.7%
